# Data from PubChem BioAssay (NCATS).
# Records with an inconclusive call do not appear. Values without a mark were called inactive. The call rests on the fitted dose curve; in most records, active means well fitted curve in the direction sought with a large enough effect; inconclusive means small, poorly fitted or top-dose-only effect, or another doubt; inactive means no such curve, though single readings can be large or run the other way.
# Target: Metallo-beta-lactamase type 2 (Klebsiella pneumoniae) (UniProt C7C422)
# Sequence (C7C422 whole entry, looked up): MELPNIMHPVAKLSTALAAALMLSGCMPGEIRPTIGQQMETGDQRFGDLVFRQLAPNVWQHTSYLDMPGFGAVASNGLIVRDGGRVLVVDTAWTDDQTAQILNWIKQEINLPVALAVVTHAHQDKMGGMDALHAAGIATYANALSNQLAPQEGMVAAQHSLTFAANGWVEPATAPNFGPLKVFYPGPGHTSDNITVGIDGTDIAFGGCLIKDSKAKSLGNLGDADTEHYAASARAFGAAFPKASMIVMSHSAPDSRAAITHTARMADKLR
# Assay: qHTS to identify inhibitors of the New Delhi Metallo-beta-lactamase (NDM): assay validation screen against the NCATS LOPAC Collection (AID 1794843)
# Conditions: NDM-1 enzyme, nitrocefin hydrolysis, absorbance 485 nm; series mostly up to 38.4 µM; activity change, negative = inhibition: at the top concentration
# Outline: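 Absorbance at 485 nm from nitrocefin turnover (50 uM solution added), read at plateau, gives the read-out. Compounds in DMSO were incubated first with 2 nM final NDM-1 in pH 7.0 HEPES buffer containing 1 uM ZnSO4 and 0.01% Tween20.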
# On the % scale 0 is the no-effect control and ±100 the full control effect.
row,Compound,"activity change, negative = inhibition"
1,C[N+](C)(C)CCCCCCCCCC[N+](C)(C)C,1.66%
2,CC1=NS(=O)(=O)c2cc(Cl)ccc2N1,-9.11%
3,COC(=O)C1=C(C)NC(C)=C(C(=O)OCCN(C)Cc2ccccc2)C1c1cccc([N+](=O)[O-])c1 (centres undefined),1.92%
4,CN(C(=O)CCCOc1ccc2[nH]c(=O)ccc2c1)C1CCCCC1,-1.39%
5,NC(=O)c1cn(Cc2c(F)cccc2F)nn1,-1.71%
6,O=C1CC2(CCCC2)CC(=O)N1CCCCN1CCN(c2ncccn2)CC1,-0.187%
7,CCn1cc(C(=O)O)c(=O)c2cc3c(cc21)OCO3,-0.872%
8,CCN(CC)CCNC(=O)c1ccc(NC(C)=O)cc1,4.84%
9,CN(C)CCN(Cc1cccs1)c1ccccn1,-4.85%
10,Brc1c(NC2=NCCN2)ccc2nccnc12,-2.28%
11,CC(=O)Oc1cc(C(C)C)c(OCCN(C)C)cc1C,-3.89%
12,COc1ccc2c(c1OC)C(=O)O[C@@H]2[C@H]1c2c(cc3c(c2OC)OCO3)CCN1C,-8.43%
13,CCn1ccnc1CC1COc2ccccc2O1 (centres undefined),-1.3%
14,CC(C)COCC(CN(Cc1ccccc1)c1ccccc1)N1CCCC1 (centres undefined),-6.98%
15,CCO/C([O-])=N/c1c[n+](N2CCOCC2)no1,21.4%
16,C[C@]12CCC(=O)C=C1CC[C@@H]1[C@@H]2C(=O)C[C@@]2(C)[C@H]1CC[C@]2(O)C(=O)CO,-0.498%
17,Nc1c2c(nc3ccccc13)CCCC2O (centres undefined),-8.21%
18,CN1C[C@H](C(=O)N[C@]2(C)O[C@@]3(O)[C@@H]4CCCN4C(=O)[C@H](Cc4ccccc4)N3C2=O)C[C@@H]2c3cccc4[nH]cc(c34)C[C@H]21,11%
19,CNC1(C)C2CCC(C2)C1(C)C (centres undefined),-0.541%
